Screen size: about 22,000 compounds; about 220 (1%) were called active. Many of the other results were omitted from the sample, so actives are more common in it than they were. A number with no mark means an inactive call. No stated cut-off is given here; in the data, active means inhibition above about 35%; inactive means the rest.
Target: Mitogen-activated protein kinase kinase kinase 5 (Homo sapiens) (UniProt Q99683)
Assay: ASK1 kinase inhibitors, primary screen, biochemical, AlphaScreen (AID 1159602);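 further: 0% = median of compound wells and 100% = no enzyme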
Conditions: AlphaScreen MKK6 phosphorylation by ASK1, luminescence; at 7.44 µM; stronger effect = higher value

Chain of Mitogen-activated protein kinase kinase kinase 5 (Homo sapiens) (Q99683 whole entry, looked up): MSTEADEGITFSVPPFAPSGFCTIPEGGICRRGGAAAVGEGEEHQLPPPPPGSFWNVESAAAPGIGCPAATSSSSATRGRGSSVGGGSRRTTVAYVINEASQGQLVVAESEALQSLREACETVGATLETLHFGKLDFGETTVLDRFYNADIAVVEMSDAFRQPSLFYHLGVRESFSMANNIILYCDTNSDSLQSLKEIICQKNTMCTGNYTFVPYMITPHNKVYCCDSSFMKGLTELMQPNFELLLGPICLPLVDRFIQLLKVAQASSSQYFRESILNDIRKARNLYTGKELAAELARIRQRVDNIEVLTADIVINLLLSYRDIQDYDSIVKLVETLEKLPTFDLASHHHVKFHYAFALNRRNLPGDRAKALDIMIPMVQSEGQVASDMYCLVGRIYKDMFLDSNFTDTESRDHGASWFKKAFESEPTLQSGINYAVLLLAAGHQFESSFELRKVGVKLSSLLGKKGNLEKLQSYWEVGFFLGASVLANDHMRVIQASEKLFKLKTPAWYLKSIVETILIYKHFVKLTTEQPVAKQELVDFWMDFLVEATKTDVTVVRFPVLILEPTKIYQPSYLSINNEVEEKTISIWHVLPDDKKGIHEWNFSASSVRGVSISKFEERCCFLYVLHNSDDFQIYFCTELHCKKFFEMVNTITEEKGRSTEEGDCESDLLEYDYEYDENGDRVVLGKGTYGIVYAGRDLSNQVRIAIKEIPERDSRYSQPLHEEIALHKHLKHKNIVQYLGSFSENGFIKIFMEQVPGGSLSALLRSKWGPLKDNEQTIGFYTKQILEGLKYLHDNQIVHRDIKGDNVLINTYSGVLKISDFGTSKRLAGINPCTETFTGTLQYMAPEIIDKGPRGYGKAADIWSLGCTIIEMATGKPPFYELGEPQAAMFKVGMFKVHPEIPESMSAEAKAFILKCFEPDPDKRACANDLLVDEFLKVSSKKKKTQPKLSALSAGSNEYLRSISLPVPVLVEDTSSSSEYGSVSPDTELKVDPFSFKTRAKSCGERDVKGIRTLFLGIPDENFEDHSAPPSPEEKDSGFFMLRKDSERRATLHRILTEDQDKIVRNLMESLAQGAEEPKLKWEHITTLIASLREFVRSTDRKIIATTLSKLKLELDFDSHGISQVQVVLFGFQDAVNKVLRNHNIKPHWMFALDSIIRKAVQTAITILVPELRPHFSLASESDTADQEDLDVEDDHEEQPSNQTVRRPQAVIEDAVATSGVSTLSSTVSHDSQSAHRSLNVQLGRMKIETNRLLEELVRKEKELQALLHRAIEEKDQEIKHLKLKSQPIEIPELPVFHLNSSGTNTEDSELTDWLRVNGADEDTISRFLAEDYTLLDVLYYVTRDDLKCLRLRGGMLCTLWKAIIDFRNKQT

In order of falling inhibition:
1. c1ccc(Nc2nccc(Nc3ccc(N4CCOCC4)cc3)n2)cc1  25.1%
2. CCCNc1nc(N2CCCC(C(=O)N(CC)CC)C2)nc2c1ncn2Cc1ccc(C(F)(F)F)cc1 (stereo unspecified)  15.8%
3. COc1cc(NC(=O)c2cnc(-c3ccccc3)s2)cc(OC)c1OC  15%
4. CC(C)c1nc2ccc(-c3cn[nH]c3)cc2c(=O)[nH]1  12.2%
5. CC(=O)Nc1ccc(NC(=O)c2csc(-c3c(C)nn(C)c3C)n2)cc1  11%
6. c1ccc(-n2cnc(-c3ccnc(Nc4ccc(N5CCOCC5)cc4)c3)n2)cc1  9.1%
7. COc1ccc(-c2nc(Nc3cc(OC)c(OC)c(OC)c3)c3ncn(C(C)C)c3n2)cc1  9.01%
8. c1ccc(CNc2nc(Nc3cccnc3)nc3c2ncn3-c2ccccc2)cc1  8.4%
9. CNC(=O)c1ccccc1Nc1ccnc(Nc2ccc(N3CCOCC3)cc2)c1  8.11%
10. O=C(NCc1nc2ccccc2[nH]1)c1cc(N2CCCC2CO)nc2ccccc12 (stereo unspecified)  7.25%
11. O=C(NCCN1CCOCC1)C1CCN(c2ccc(Nc3ccccc3)nn2)CC1  6.22%
12. c1cnc(Nc2nc(NCc3cccnc3)c3ncn(C4CCCCC4)c3n2)nc1  5.63%
13. O=C(NC1CC1)c1ccc(-c2ccc(C(=O)NCc3cccc(C(F)(F)F)c3)s2)cc1  4.99%
14. Cc1nn(C)c(C)c1-c1nc(C(=O)NCCc2ccc(O)cc2)cs1  4.91%
15. NC(=O)c1ccc(-c2nc(Nc3ccc(N4CCOCC4)cc3)c3ncn(-c4ccccc4)c3n2)cc1  4.79%
16. CCN(CC)c1nc(NCCc2ccc(O)cc2)nc(Nc2cc(OC)c(OC)c(OC)c2)n1  4.75%
17. CC(C)[C@@H](O)C(=O)N1CCC[C@@H]1C(=O)Nc1ccc2[nH]ncc2c1  4.14%
18. Nc1cccc(-c2cc(Nc3ccccc3)ncn2)c1  4.09%
19. CCN(CC)c1nc(Nc2cc(OC)c(OC)c(OC)c2)nc(Nc2nc3ccccc3n2C)n1  3.84%
20. c1ccc(Oc2ccc(Nc3nc(Nc4ccccn4)nc4c3ncn4-c3ccsc3)cc2)cc1  2.93%
21. Cc1cccc(CC(=O)Nc2cnn(-c3cccc(-c4nn[nH]n4)c3)c2)c1  1.78%
22. Nc1nc(NCc2nc3ccccc3[nH]2)cc(N2CCN(Cc3ccc4c(c3)OCO4)CC2)n1  1.22%
23. Nc1cccc(-c2cncc(C(=O)NCCOc3ccccc3)c2)c1  1.06%
24. Nc1nc(NCCCN2CCCC2=O)cc(Nc2cnccn2)n1  0.26%
25. CC(=O)c1cccc(-c2nc3ccc(C(=O)NC4CCN(Cc5ccccc5)CC4)cc3s2)c1  -0.28%
26. COc1ccc(CCNc2ncnc3nc(-c4ccc(C(N)=O)cc4)[nH]c23)cc1  -0.94%
27. CCCNC(=O)c1cncc(-c2ccccc2)c1  -0.96%
28. COc1ccc(CCNc2cc(Nc3cc(OC)c(OC)c(OC)c3)nc(N)n2)cc1  -1.19%
29. NC(=O)c1ccc(-c2ncc(C(=O)NCCOc3ccccc3)s2)cc1  -1.66%
30. CNC(=O)c1cc(F)ccc1Nc1cc(Nc2ccc3nc[nH]c3c2)ncc1C(F)(F)F  -2.41%
31. CC(=O)Nc1ccc(Nc2ncnc3c2nc(NCCN2CCOCC2)n3C(C)C)cc1  -3.14%
32. CC(C)n1cnc2c(NCc3cccc(C(F)(F)F)c3)nc(Nc3ccc(OC(F)(F)F)cc3)nc21  -3.35%
33. COc1ccc(-c2cnc3ccc4ccccc4c3c2)cc1  -3.77%
34. CC(C)n1c(N2CCOCC2)nc2c(Nc3ccc(Oc4ccccc4)cc3)ncnc21  -3.94%
35. Nc1nc(NCc2cccc(C(F)(F)F)c2)cc(NCc2ccc3c(c2)OCO3)n1  -4.13%
36. COc1cc(Nc2nc(C)cc(N)n2)cc(OC)c1OC  -5.08%
37. CCN(CC)CCNC(=O)c1ccc(Nc2cc(Nc3ccccc3C(=O)NC)c(C(F)(F)F)cn2)c(C)c1  -5.11%
38. CCCNC(=O)c1csc(Nc2nc3ccccc3n2C)n1  -7.28%
39. COc1cc2nc(Cl)nc(NC3CC3)c2cc1OC  -7.49%
40. Cc1cc(NCc2nc3ccccc3[nH]2)nc(N2CCOCC2)n1  -7.53%
41. c1ccc2[nH]c(CNc3ncnc4nc(Nc5ccncn5)[nH]c34)nc2c1  -8.27%
42. Cc1cnc(Nc2cnccn2)nc1NCc1cccnc1  -9.12%
43. Oc1ccc(CCNc2nc(Nc3ccccn3)nc3nc[nH]c23)cc1  -9.99%
44. c1nc(NC2CC2)c2[nH]c(N3CCC(N4CCOCC4)CC3)nc2n1  -10.6%
45. O=C(NC1CCN(Cc2ccccc2)CC1)c1cc(N2CCCC2CO)nc2ccccc12 (stereo unspecified)  -11.9%
46. O=C(NCCCN1CCCC1=O)C1CCN(c2ccc(Cl)nn2)CC1  -13.9%
47. CCCNc1ncnc2c1nc(N1CCN(c3ccccn3)CC1)n2C(C)C  -14.9%
48. O=C1CCCN1CCn1cnc2c(NC3CC3)nc(NCc3ccc4c(c3)OCO4)nc21  -15.8%
49. CC(C)C[C@H](O)C(=O)NC1CCC(Nc2ccc3[nH]ncc3c2)CC1 (stereo partly specified)  -17%
50. Cc1cnc(Nc2ccc(N3CCOCC3)cc2)nc1Nc1ccccc1-c1ncn[nH]1  -18%
51. O=C(Cc1cn(-c2ccc(N3CCC(N4CCOCC4)CC3)nn2)c2ccccc12)NCCCN1CCCC1=O  -20.2%
52. c1ccc(CN2CCC(Nc3nc(-c4csc5ccccc45)nc4c3ncn4C3CCCCC3)CC2)cc1  -20.4%
53. CC(C)n1c(Nc2ccccc2)nc2c(NCc3cccc(C(F)(F)F)c3)ncnc21  -21.3%
54. COc1ccc(CCNc2nc(-c3ccccc3)nc3c2ncn3CCN2CCCC2=O)cc1  -23.4%

For `Fc1cnc(Nc2ccc(N3CCNCC3)cc2)cc1-n1cnc(Nc2ccccc2)n1`, the inhibition was 56.6% (active).
For `c1ccc(-c2ncn[nH]2)c(Nc2ccnc(Nc3ccc(N4CCOCC4)cc3)c2)c1`, the inhibition was 37% (active).

From PubChem BioAssay AID1159602 (The Scripps Research Institute Molecular Screening Center, 2016)
